Results published in PubChem BioAssay AID1159580 (chemical genetic matrix, 2015).
Several values for one entry are separate records, joined by “and”; a condition that tells them apart may be missing. Equal entries are not always repeated. Out of some 5,500 compounds screened, about 2,000 (36%) were called active. Not shown: some 18% with an inconclusive outcome. No stated cut-off is given here; in the data, active means normalized growth mostly below about 0.91 (no sharp cut-off); inconclusive means no clear call, values can overlap the other calls; inactive means mostly above about 0.92. The list shows a part of the results.

Experiment: chemical genetic growth profiling, strain panel (AID 1159580);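 further: tested at 20 µM; growth read once vehicle control cultures reached saturation at 30 °C; 1 = growth at the plate median or of vehicle wells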
Settings: growth OD
[1] = S. cerevisiae deletion strains, locus YBR021W, strain FUR4, stronger effect = lower value
[2] = S. cerevisiae deletion strains, locus YBR229C, strain ROT2, stronger effect = lower value
[3] = S. cerevisiae deletion strains, locus YCL029C, strain bik1, stronger effect = lower value
[4] = S. cerevisiae deletion strains, locus YDL035C, strain GPR1, stronger effect = lower value
[5] = S. cerevisiae deletion strains, locus YDL074C, strain BRE1, stronger effect = lower value
[6] = S. cerevisiae deletion strains, locus YDL101C, strain DUN1, stronger effect = lower value
[7] = S. cerevisiae deletion strains, locus YDL134C, strain PPH21, stronger effect = lower value
[8] = S. cerevisiae deletion strains, locus YDL185W, strain tfp1, stronger effect = lower value
[9] = S. cerevisiae deletion strains, locus YDL192W, strain arf1, stronger effect = lower value
[10] = S. cerevisiae deletion strains, locus YDR101C, strain arx1, stronger effect = lower value
[11] = S. cerevisiae deletion strains, locus YDR162C, strain NBP2, stronger effect = lower value
[12] = S. cerevisiae deletion strains, locus YDR318W, strain mcm21, stronger effect = lower value
[13] = S. cerevisiae deletion strains, locus YDR388W, stronger effect = lower value
[14] = S. cerevisiae deletion strains, locus YDR502C, strain sam2, stronger effect = lower value
[15] = S. cerevisiae deletion strains, locus YER110C, stronger effect = lower value
[16] = S. cerevisiae deletion strains, locus YER155C, strain BEM2, stronger effect = lower value
[17] = S. cerevisiae deletion strains, locus YER167W, strain BCK2, stronger effect = lower value
[18] = S. cerevisiae deletion strains, locus YGL078C, strain dbp3, stronger effect = lower value
[19] = S. cerevisiae deletion strains, locus YGL086W, strain mad1, stronger effect = lower value
[20] = S. cerevisiae deletion strains, locus YGL248W, strain PDE1, stronger effect = lower value
[21] = S. cerevisiae deletion strains, locus YGR135W, strain pre9, stronger effect = lower value
[22] = S. cerevisiae deletion strains, locus YGR252W, strain gcn5, stronger effect = lower value
[23] = S. cerevisiae deletion strains, locus YHR030C, strain SLT2, stronger effect = lower value
[24] = S. cerevisiae deletion strains, locus YHR079C, strain IRE1 (second series), stronger effect = lower value
[25] = S. cerevisiae deletion strains, locus YHR094C, strain hxt1, stronger effect = lower value
[26] = S. cerevisiae deletion strains, locus YHR129C, strain ARP1, stronger effect = lower value
[27] = S. cerevisiae deletion strains, locus YHR200W, strain rpn10, stronger effect = lower value
[28] = S. cerevisiae deletion strains, locus YIL066C, strain RNR3, stronger effect = lower value
[29] = S. cerevisiae deletion strains, locus YIL073C, strain SPO22, stronger effect = lower value
[30] = S. cerevisiae deletion strains, locus YIL125W, strain kgd1, stronger effect = lower value
[31] = S. cerevisiae deletion strains, locus YIR030C, strain dcg1, stronger effect = lower value
[32] = S. cerevisiae deletion strains, locus YJL095W, strain BCK1, stronger effect = lower value
[33] = S. cerevisiae deletion strains, locus YJL134W, strain LCB3, stronger effect = lower value
[34] = S. cerevisiae deletion strains, locus YJL168C, strain set2, stronger effect = lower value
[35] = S. cerevisiae deletion strains, locus YJL187C, strain SWE1 (second series), stronger effect = lower value
[36] = S. cerevisiae deletion strains, locus YJR043C, strain POL32, stronger effect = lower value
[37] = S. cerevisiae deletion strains, locus YJR075W, strain HOC1, stronger effect = lower value
[38] = S. cerevisiae deletion strains, locus YKL009W, strain mrt4, stronger effect = lower value
[39] = S. cerevisiae deletion strains, locus YKL068W, stronger effect = lower value
[40] = S. cerevisiae deletion strains, locus YKL085W, strain MDH1 (second series), stronger effect = lower value
[41] = S. cerevisiae deletion strains, locus YKL085W, strain MDH1, stronger effect = lower value
[42] = S. cerevisiae deletion strains, locus YKL190W, strain CNB1, stronger effect = lower value
[43] = S. cerevisiae deletion strains, locus YKR001C, strain vps1, stronger effect = lower value
[44] = S. cerevisiae deletion strains, locus YLR039C, strain RIC1, stronger effect = lower value
[45] = S. cerevisiae deletion strains, locus YLR058C, strain SHM2, stronger effect = lower value
[46] = S. cerevisiae deletion strains, locus YLR102C, strain apc9, stronger effect = lower value
[47] = S. cerevisiae deletion strains, locus YLR268W, strain sec22, stronger effect = lower value
[48] = S. cerevisiae deletion strains, locus YLR330W, strain CHS5, stronger effect = lower value
[49] = S. cerevisiae deletion strains, locus YLR371W, strain rom2, stronger effect = lower value
[50] = S. cerevisiae deletion strains, locus YLR418C, strain cdc73, stronger effect = lower value
[51] = S. cerevisiae deletion strains, locus YML016C, strain PPZ1, stronger effect = lower value
[52] = S. cerevisiae deletion strains, locus YML032C, strain rad52, stronger effect = lower value
[53] = S. cerevisiae deletion strains, locus YML124C, strain tub3, stronger effect = lower value
[54] = S. cerevisiae deletion strains, locus YMR078C, strain ctf18, stronger effect = lower value
[55] = S. cerevisiae deletion strains, locus YMR223W, strain ubp8, stronger effect = lower value
[56] = S. cerevisiae deletion strains, locus YMR307W, strain GAS1, stronger effect = lower value
[57] = S. cerevisiae deletion strains, locus YNL067W, strain RPL9B, stronger effect = lower value
[58] = S. cerevisiae deletion strains, locus YNL153C, strain GIM3, stronger effect = lower value
[59] = S. cerevisiae deletion strains, locus YNL233W, strain BNI4, stronger effect = lower value
[60] = S. cerevisiae deletion strains, locus YNL250W, strain rad50, stronger effect = lower value
[61] = S. cerevisiae deletion strains, locus YNL271C, strain bni1, stronger effect = lower value
[62] = S. cerevisiae deletion strains, locus YNL298W, strain CLA4, stronger effect = lower value
[63] = S. cerevisiae deletion strains, locus YNL307C, strain MCK1, stronger effect = lower value
[64] = S. cerevisiae deletion strains, locus YNR052C, strain pop2, stronger effect = lower value
[65] = S. cerevisiae deletion strains, locus YOL006C, strain TOP1, stronger effect = lower value
[66] = S. cerevisiae deletion strains, locus YOL012C, strain htz1
[67] = S. cerevisiae deletion strains, locus YOL147C, strain pex11, stronger effect = lower value
[68] = S. cerevisiae deletion strains, locus YOR061W, strain CKA2, stronger effect = lower value
[69] = S. cerevisiae deletion strains, locus YOR069W, strain VPS5, stronger effect = lower value
[70] = S. cerevisiae deletion strains, locus YOR136W, strain idh2, stronger effect = lower value
[71] = S. cerevisiae deletion strains, locus YOR144C, strain elg1, stronger effect = lower value
[72] = S. cerevisiae deletion strains, locus YOR184W, strain ser1, stronger effect = lower value
[73] = S. cerevisiae deletion strains, locus YOR316C, strain cot1, stronger effect = lower value
[74] = S. cerevisiae deletion strains, locus YPR119W, strain clb2, stronger effect = lower value
[75] = S. cerevisiae deletion strains, locus YPR141C, strain kar3, stronger effect = lower value
[76] = S. cerevisiae deletion strains, locus YPR163C, strain tif3, stronger effect = lower value
[77] = S. cerevisiae deletion strains, locus YPR167C, strain met16, stronger effect = lower value
[78] = S. cerevisiae deletion strains, strain wtn01, stronger effect = lower value

Measured: normalized growth

C[C@@H]1OC(O[C@H]2[C@H](O)[C@@H](O)[C@H](OC[C@H]3O[C@@H](OC(=O)[C@]45CCC(C)(C)CC4C4=CCC6[C@@]7(C)CC[C@H](OC8OC[C@H](O)[C@H](O)[C@H]8OC8O[C@@H](C)[C@H](O)[C@@H](O)[C@H]8O)[C@@](C)(CO)C7CC[C@@]6(C)[C@]4(C)CC5)[C@H](O)[C@@H](O)[C@@H]3O)O[C@@H]2CO)[C@H](O)[C@H](O)[C@H]1O (some centres not stated)
inactive: [1] 0.991 | [2] 0.987 | [3] 0.985 | [4] 1 | [5] 0.99 | [6] 0.992 | [7] 1.02 | [8] 0.97 | [9] 0.985 | [10] 0.995 | S. cerevisiae deletion strains, locus YDR150W, strain NUM1, stronger effect = lower value 0.998 | [11] 1.02 | [12] 0.993 | [13] 0.986 | [14] 0.99 | S. cerevisiae deletion strains, locus YEL061C, strain CIN8, stronger effect = lower value 0.993 | [15] 0.986 | [16] 0.989 | [17] 1 | [18] 0.985 | [19] 1.01 | [20] 0.991 | [21] 0.993 | S. cerevisiae deletion strains, locus YGR229C, strain SMI1, stronger effect = lower value 1.01 | [22] 0.987 | [23] 0.997 and 1.02 | [24] 0.993 | S. cerevisiae deletion strains, locus YHR079C, strain IRE1, stronger effect = lower value 1.01 | [25] 0.996 | [26] 0.99 | [27] 0.997 | [28] 1 | [29] 0.993 | [30] 0.983 | [31] 1 | [32] 1.01 and 0.985 | [33] 0.991 | [34] 0.991 | [35] 0.997 | [36] 1.02 | S. cerevisiae deletion strains, locus YJR066W, strain TOR1, stronger effect = lower value 0.967 | [37] 1.02 | [38] 0.968 | [39] 0.98 | [40] 1 | [41] 1 | [42] 0.995 | [43] 0.984 | [44] 1.04 | [45] 0.988 | [46] 0.993 | S. cerevisiae deletion strains, locus YLR113W, strain HOG1, stronger effect = lower value 0.992 | S. cerevisiae deletion strains, locus YLR262C, strain YPT6, stronger effect = lower value 1.03 | [47] 0.992 | [48] 0.989 | S. cerevisiae deletion strains, locus YLR342W, strain FKS1 (second series), stronger effect = lower value 1.01 | [49] 0.986 | [50] 0.992 | [51] 0.987 | [52] 0.986 | [53] 0.991 | [54] 0.985 | [55] 0.98 | S. cerevisiae deletion strains, locus YMR263W, strain SAP30, stronger effect = lower value 1.01 | [56] 1.06 | [57] 1.01 | S. cerevisiae deletion strains, locus YNL128W, strain TEP1, stronger effect = lower value 0.994 | [58] 1.02 | S. cerevisiae deletion strains, locus YNL183C, strain NPR1, stronger effect = lower value 0.983 | [59] 1 | [60] 0.971 | [61] 0.987 | [62] 0.993 | [63] 0.989 | [64] 0.978 | [65] 0.946 | [66] 0.966 | [67] 0.997 | [68] 0.984 | [69] 0.991 | [70] 0.979 | [71] 0.997 | [72] 1.01 | S. cerevisiae deletion strains, locus YOR231W, strain MKK1, stronger effect = lower value 0.983 | [73] 0.983 | S. cerevisiae deletion strains, locus YPL055C, strain LGE1, stronger effect = lower value 1.02 | S. cerevisiae deletion strains, locus YPL241C, strain CIN2, stronger effect = lower value 0.997 | S. cerevisiae deletion strains, locus YPL256C, strain CLN2, stronger effect = lower value 1.04 | [74] 0.991 | [75] 0.982 | [76] 0.994 | [77] 0.985 | [78] 1 | S. cerevisiae strains, strain wild type, stronger effect = lower value 0.994

CC(=O)OC1CC[C@@]2(C)C(CC[C@]3(C)C2CCC2C4CC(C)(C)CCC4(C(=O)O)CC[C@]23C)C1(C)C (some centres not stated)
inactive: [1] 1.02 | [2] 0.998 | [3] 0.968 | [4] 1.06 | [5] 1.05 | [6] 0.985 | [7] 1.03 | [8] 0.934 | [9] 1.01 | [10] 1.02 | [11] 1.01 | [12] 0.993 | [13] 0.975 | [14] 0.999 | [15] 0.971 | [16] 0.985 | [17] 0.998 | [18] 0.974 | [19] 1.01 | [20] 1.04 | [21] 0.972 | [22] 1.05 | [23] 1.01 | [24] 0.975 | [25] 0.978 | [26] 1.03 | [27] 0.999 | [28] 1.01 | [29] 0.986 | [30] 0.979 | [31] 0.974 | [32] 1.03 | [33] 0.994 | [34] 0.977 | [35] 1.01 | [36] 1.07 | [37] 1 | [38] 0.966 | [39] 1.02 | [40] 1.01 | [41] 1.01 | [42] 0.996 | [43] 1.01 | [44] 1.11 | [45] 1.02 | [46] 0.973 | [47] 0.998 | [48] 0.996 | [49] 0.968 | [50] 1.02 | [51] 1 | [52] 0.987 | [53] 0.991 | [54] 0.968 | [55] 0.976 | [56] 1.25 | [57] 0.989 | [58] 0.998 | [59] 1.03 | [60] 0.92 | [61] 0.995 | [62] 0.992 | [63] 1.01 | [64] 0.992 | [65] 1.25 | [66] 1.01 | [67] 0.979 | [68] 1 | [69] 1 | [70] 0.983 | [71] 0.989 | [72] 1.08 | [73] 0.964 | [74] 0.951 | [75] 0.975 | [76] 0.985 | [77] 0.99 | [78] 1.01
